Measurements reported in publication PMC4081100, “A DNA-binding-site landscape and regulatory network analysis for NAC transcription factors in Arabidopsis thaliana”.

Tests used:
Assay in all cases: universal protein binding microarray (PBM); transcription factors of Arabidopsis thaliana; high values mean tight binding
Settings in all cases: protein: recombinant; tags: GST; chain copies: 2; dsDNA, one strand shown
GST-ANAC092(1-176) = molecular target: T1, GST-ANAC092(1-176) (Arabidopsis thaliana, UniProt Q9FKA0 1-176)
T1 sequence: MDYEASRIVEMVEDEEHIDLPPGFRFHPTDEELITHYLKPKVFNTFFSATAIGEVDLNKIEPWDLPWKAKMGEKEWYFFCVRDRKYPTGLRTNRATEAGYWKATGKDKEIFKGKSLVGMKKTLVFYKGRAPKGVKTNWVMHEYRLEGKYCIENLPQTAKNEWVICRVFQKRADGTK
Outline: (§1)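 Each value is a normalised enrichment score (E-score) describing binding. The GST-tagged proteins, NAC-domain, full-length or DNA-binding-domain, were induced in cells (zinc-finger proteins with zinc acetate added) and purified on glutathione–Sepharose 4B. They were applied at 200 to 500 nM final, in duplicate, to double-stranded custom all-10-mer Agilent 4 × 180K arrays, and gapped and ungapped 8-mers were scored.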

GST-NTL6(1-168) = GST-NTL6(1-168) (Arabidopsis thaliana, UniProt Q9SCK6 1-168)
Chain of GST-NTL6(1-168) (Q9SCK6 1-168): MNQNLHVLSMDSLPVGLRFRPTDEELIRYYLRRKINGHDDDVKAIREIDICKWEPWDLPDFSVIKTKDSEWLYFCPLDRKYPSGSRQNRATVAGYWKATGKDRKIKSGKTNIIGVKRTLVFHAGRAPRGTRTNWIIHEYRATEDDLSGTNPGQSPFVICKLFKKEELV
Outline: as §1

GST-ANAC019 NAC domain = molecular target: T2, GST-ANAC019 NAC domain (Arabidopsis thaliana, UniProt Q9C932 14-162)
T2 sequence: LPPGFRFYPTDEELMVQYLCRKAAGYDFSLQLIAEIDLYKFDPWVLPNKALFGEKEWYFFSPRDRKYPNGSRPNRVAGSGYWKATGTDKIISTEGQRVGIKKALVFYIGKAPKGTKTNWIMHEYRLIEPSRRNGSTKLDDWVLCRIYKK
Outline: as §1

GST-ANAC055(1-171) = molecular target: T3, GST-ANAC055(1-171) (Arabidopsis thaliana, UniProt Q9LDY8 1-171)
T3 sequence: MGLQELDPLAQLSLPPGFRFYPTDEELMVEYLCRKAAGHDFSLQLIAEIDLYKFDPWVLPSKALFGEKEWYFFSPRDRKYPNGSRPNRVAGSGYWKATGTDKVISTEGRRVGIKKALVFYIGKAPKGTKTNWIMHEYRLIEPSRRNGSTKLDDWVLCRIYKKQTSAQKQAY
Outline: as §1

GST-ATAF1 NAC domain = molecular target: T4, GST-ATAF1 NAC domain (Arabidopsis thaliana, UniProt Q39013 7-158)
T4 sequence: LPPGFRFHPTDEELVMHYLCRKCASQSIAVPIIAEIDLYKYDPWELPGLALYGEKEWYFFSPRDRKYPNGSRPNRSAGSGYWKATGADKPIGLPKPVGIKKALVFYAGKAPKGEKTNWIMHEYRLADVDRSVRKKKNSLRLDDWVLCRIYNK
Outline: as §1

[1] = molecular target: T5, GST-ANAC092(1-285) full length (Arabidopsis thaliana, UniProt Q9FKA0 1-285)
T5 sequence: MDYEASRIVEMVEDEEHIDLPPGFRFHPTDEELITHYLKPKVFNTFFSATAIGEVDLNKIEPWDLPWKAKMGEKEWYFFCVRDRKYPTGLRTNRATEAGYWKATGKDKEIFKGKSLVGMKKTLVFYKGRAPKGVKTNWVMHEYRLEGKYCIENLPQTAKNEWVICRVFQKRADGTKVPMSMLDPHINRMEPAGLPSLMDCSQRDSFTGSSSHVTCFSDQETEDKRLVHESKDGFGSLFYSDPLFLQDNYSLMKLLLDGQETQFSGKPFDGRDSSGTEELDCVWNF
Outline: as §1

GST-NAP(1-166) = molecular target: T6, GST-NAP(1-166) (Arabidopsis thaliana, UniProt O49255 1-166)
T6 sequence: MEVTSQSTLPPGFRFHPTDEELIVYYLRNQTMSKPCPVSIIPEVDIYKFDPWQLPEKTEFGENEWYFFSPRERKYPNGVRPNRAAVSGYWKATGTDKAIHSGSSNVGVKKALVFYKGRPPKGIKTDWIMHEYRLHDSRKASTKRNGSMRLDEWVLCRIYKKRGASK
Outline: as §1

GST-NST2(1-184) = molecular target: T7, GST-NST2(1-184) (Arabidopsis thaliana, UniProt Q9M274 1-184)
T7 sequence: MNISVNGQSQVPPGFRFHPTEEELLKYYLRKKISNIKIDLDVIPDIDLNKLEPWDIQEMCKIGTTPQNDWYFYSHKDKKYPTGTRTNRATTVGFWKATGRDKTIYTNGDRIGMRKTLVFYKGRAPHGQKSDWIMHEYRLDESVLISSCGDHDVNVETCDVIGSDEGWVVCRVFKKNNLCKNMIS
Outline: as §1

GST-NTL8 NAC domain = molecular target: T8, GST-NTL8 NAC domain (Arabidopsis thaliana, UniProt Q9XIN7 14-156)
T8 sequence: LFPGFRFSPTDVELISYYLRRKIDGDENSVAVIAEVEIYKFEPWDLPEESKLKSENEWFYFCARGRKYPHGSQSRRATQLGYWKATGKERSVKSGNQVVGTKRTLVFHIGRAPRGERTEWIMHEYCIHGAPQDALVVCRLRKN
Outline: as §1

GST-SND1(1-203) = molecular target: T9, GST-SND1(1-203) (Arabidopsis thaliana, UniProt Q9LPI7 1-203)
T9 sequence: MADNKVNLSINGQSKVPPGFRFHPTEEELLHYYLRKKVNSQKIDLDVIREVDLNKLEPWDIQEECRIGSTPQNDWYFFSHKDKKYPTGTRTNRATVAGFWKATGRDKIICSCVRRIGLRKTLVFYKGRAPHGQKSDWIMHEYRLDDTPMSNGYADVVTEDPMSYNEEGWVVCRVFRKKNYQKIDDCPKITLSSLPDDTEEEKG
Outline: as §1

GST-VND3 NAC domain = molecular target: T10, GST-VND3 NAC domain (Arabidopsis thaliana, UniProt Q9FH59 12-162)
T10 sequence: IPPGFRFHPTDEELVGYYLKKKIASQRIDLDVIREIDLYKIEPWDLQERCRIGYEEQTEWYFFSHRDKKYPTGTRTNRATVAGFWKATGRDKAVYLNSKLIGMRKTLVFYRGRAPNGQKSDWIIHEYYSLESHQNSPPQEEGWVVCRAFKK
Outline: as §1

GST-VND7 NAC domain = molecular target: T11, GST-VND7 NAC domain (Arabidopsis thaliana, UniProt Q9C8W9 9-158)
T11 sequence: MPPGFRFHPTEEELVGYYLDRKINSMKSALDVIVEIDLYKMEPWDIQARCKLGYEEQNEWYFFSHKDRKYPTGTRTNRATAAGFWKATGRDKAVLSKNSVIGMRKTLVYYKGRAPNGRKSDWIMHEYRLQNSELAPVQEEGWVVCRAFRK
Outline: as §1

Sequence	binding signal (GST-ANAC092(1-176)) [E-score]	binding signal (GST-NTL6(1-168)) [E-score]	binding signal (GST-ANAC019 NAC domain) [E-score]	binding signal (GST-ANAC055(1-171)) [E-score]	binding signal (GST-ATAF1 NAC domain) [E-score]	binding signal [1] [E-score]	binding signal (GST-NAP(1-166)) [E-score]	binding signal (GST-NST2(1-184)) [E-score]	binding signal (GST-NTL8 NAC domain) [E-score]	binding signal (GST-SND1(1-203)) [E-score]	binding signal (GST-VND3 NAC domain) [E-score]	binding signal (GST-VND7 NAC domain) [E-score]
AAGTAAGC	0.284	0.404	0.104	0.158	0.199	0.358	0.0599	0.171	0.337	0.361	0.21	0.272
ACGTAACA	0.438	0.133	0.389	0.413	0.365	0.426	0.417	0.345	0.205	0.409	0.41	0.419
GTTACTTA	0.306	0.461	0.0988	0.117	0.256	0.374	0.113	0.25	0.286	0.41	0.263	0.248
TACGCAAA	0.469	0.104	0.385	0.315	0.323	0.469	0.355	0.393	0.0978	0.473	0.405	0.334
ACGTAACT	0.443	0.174	0.48	0.451	0.444	0.424	0.474	0.251	0.247	0.325	0.466	0.474
ACGAGAAA	0.249	0.265	0.324	0.419	0.184	0.141	0.206	0.188	0.124	0.151	0.276	0.302
CTACGTAA	0.329	0.0836	0.352	0.295	0.316	0.378	0.312	0.0582	0.105	0.402	0.378	0.345
ACGGAAAC	0.325	0.205	0.412	0.388	0.209	0.345	0.305	0.242	0.243	0.191	0.349	0.361
GCAAGTAA	0.339	0.409	0.211	0.198	0.151	0.415	0.056	0.223	0.264	0.352	0.231	0.232
AAGTAATC	0.348	0.414	0.144	0.154	0.22	0.37		0.285	0.328	0.347	0.188	0.136
AATTCCGT	0.274	0.169	0.456	0.429	0.358	0.247	0.379	0.179	0.105	0.122	0.414	0.382
GAAACGTA	0.355	0.0734	0.241	0.219	0.224	0.411	0.223	0.212	0.288	0.435	0.332	0.268
GGAGGTAA	0.079	0.202	0.0898	0.0701	0.137	0.122	0.146	0.106	0.435	0.19	0.139	0.0814
CGTTTCCC	0.244	0.14	0.176	0.176	0.108	0.274	0.28	0.0635	0.422	0.265	0.179	0.186
AGAAGGAA	0.192	0.417	0.0646	0.117	0.149	0.156		0.177	0.379	0.157	0.0779	0.0759
CTAAGTAA	0.2	0.49	0.0529	0.0945	0.107	0.3	0.188	0.225	0.216	0.394	0.238	0.209
ACAAGTAA	0.41	0.25	0.125	0.236	0.238	0.439		0.288		0.257	0.249	0.0784
CACGTTTC	0.424	0.107	0.381	0.375	0.383	0.432	0.332	0.286	0.217	0.299	0.262	0.298
ACGCAACT	0.472	0.105	0.477	0.433	0.416	0.472	0.478	0.39	0.0824	0.422	0.462	0.462
TACGCCAA	0.413	0.0645	0.0981	0.172	0.309	0.439		0.251	0.0846	0.454	0.171	0.244
CTAGGAAA	0.146	0.188	0.18	0.214	0.167	0.0932		0.187	0.425	0.145	0.219	0.13
GTTGAGTA	0.305	0.152	0.0635	0.0864	0.139	0.386		0.279		0.419	0.0828	0.108
GGAAGTAA	0.249	0.404	0.151	0.104	0.123	0.307		0.248	0.203	0.259	0.133	0.0641
GTTCCTTA	0.136	0.458	0.141	0.0564	0.151	0.237	0.117	0.139	0.329	0.376	0.249	0.147
AACGTAAC	0.335	0.15	0.15	0.212	0.253	0.37	0.315	0.324	0.143	0.419	0.278	0.269
GAAGTAAA	0.214	0.409	0.0501	0.107	0.211	0.305		0.224	0.222	0.329	0.179	0.18
GTTGCGTA	0.486	0.184	0.461	0.431	0.415	0.49	0.477	0.465	0.216	0.495	0.452	0.466
